Measured values: PubChem BioAssay AID1546 (The Scripps Research Institute Molecular Screening Center, 2009)
The other results are listed elsewhere or left out. A number with no mark means an inactive call. Rule as the data show it: active = activation above about 45%; inactive = the rest.

Biological target: Neuropeptide Y receptor type 1 (Homo sapiens) (UniProt P25929)
Test: NPY-Y1 potentiators or agonists, confirmation, cell-based (AID 1546);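 also: cells challenged with NPY at its EC10 plus isoproterenol stimulus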
Conditions: cell-based NPY-Y1 potentiator/agonist assay; at 3.6 µM; active compounds read high

Chain of Neuropeptide Y receptor type 1 (Homo sapiens) (P25929 whole entry, looked up): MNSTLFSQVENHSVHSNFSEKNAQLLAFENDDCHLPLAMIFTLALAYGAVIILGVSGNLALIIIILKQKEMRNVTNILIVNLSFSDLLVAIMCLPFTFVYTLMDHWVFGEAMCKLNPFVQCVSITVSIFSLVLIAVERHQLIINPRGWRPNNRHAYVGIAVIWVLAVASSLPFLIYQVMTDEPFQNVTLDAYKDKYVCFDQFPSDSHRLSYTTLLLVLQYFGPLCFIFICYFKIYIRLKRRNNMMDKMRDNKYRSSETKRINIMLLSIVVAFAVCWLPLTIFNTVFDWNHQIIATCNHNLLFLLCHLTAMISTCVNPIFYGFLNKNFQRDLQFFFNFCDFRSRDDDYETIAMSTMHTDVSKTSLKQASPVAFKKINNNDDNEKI

Row | SMILES | activation [%]
1 | Cc1nn(Cc2ccccc2Cl)c(Cl)c1C(=O)OC(C(=O)NC(N)=O)C(C)C (configuration not stated) | 43.3
2 | CSC1=NP(=S)(SC)N(C)c2nc3n(c21)CCC3 (configuration not stated) | 13.8
